N370S GC = N370S glucocerebrosidase modulation, Gaucher chaperone candidate. N370S GC spleen homogenate, 4MU-glucoside fluorescence. Potency, µM (series often up to 59.4 µM), without a hit: at the top dose activity change, negative = inhibition, most hits filed as inhibitors. actives 0.092% (n = 330,000). P04062;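 also: potency is read from the fitted curve at half-maximal effect; 0% = full enzyme activity and -100% = no enzyme basal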
CBFb-RUNX1 inh = inhibitors of human CBF-beta and RUNX1 interaction; AlphaScreen CBFb-His/RUNX1-biotin binding, biochemical; 230,000 tested, under 10 active; Q01196+Q13951; AID 1477; Potency, µM (series often up to 59.8 µM), for the others: top-dose activity, negative = inhibition, actives largely listed as inhibitors; also: % of control where 0% means no effect
Target sequence (Q01196 whole entry, looked up): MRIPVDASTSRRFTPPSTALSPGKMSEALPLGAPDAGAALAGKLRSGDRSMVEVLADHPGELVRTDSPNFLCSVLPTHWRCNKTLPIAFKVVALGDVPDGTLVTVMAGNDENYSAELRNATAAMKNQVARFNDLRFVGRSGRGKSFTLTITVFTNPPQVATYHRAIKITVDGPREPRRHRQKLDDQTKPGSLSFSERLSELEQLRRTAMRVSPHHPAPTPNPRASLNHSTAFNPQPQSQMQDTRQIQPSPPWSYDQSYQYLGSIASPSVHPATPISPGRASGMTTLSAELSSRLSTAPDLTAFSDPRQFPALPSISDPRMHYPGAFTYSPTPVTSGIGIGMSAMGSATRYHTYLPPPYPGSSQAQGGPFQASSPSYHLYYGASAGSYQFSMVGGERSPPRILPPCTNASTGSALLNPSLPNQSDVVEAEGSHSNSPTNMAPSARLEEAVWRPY
Target sequence (Q13951 whole entry, looked up): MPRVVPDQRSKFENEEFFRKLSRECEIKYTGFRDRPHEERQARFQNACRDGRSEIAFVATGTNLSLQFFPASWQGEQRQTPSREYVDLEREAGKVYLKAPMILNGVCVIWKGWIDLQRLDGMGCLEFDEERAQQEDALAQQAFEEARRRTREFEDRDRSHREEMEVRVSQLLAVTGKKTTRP
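Compounds were screened at multiple concentrations against a preformed CBF-beta(His)/RUNX1(biotin) complex (30 nM of each) for 15 min at room temperature, followed by 90 min with nickel and streptavidin beads and AlphaScreen reading.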
ClpP mod = qHTS Assay for Activators of ClpP | purified B. subtilis ClpP, FRET peptide cleavage, 20 min | actives 1.9% (n = 340,000) | ATP-dependent Clp protease proteolytic subunit (Bacillus subtilis (strain 168)), P80244 | Potency, µM (series often up to 57.5 µM), inactives show at the top dose activity change, negative = active | AID 651965, 2013; active = well fitted falling curve with a large enough effect; inconclusive = small, poorly fitted or top-dose-only effect; inactive = no such curve, though single readings can be large or run the other way; also: potency is read from the fitted curve at half-maximal effect; the source files actives as falling curves though it sought activators and does not explain the sign; nearly all actives have a fitted effect of over 65% in size
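FRET quenching reversal measured ClpP activation: 10 microg/mL B. subtilis ClpP at pH 8 with the FRET-FV decapeptide, read at 430 nm after 320 nm excitation. The 20-min minus 0-min signal was scaled between DMSO/no-enzyme wells and ADEP (5.8 microM final).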
Apoferritin bind = candidate novel general anesthetic via apoferritin binding; P02791; apoferritin/1-aminoanthracene competitive binding, fluorescence; Potency, µM (doses to about 77.5 µM), without a hit: at the top dose activity change, negative = displacement, usual class: inhibitors; actives 0.074% (n = 350,000); also: potency is read from the fitted curve at half-maximal effect; % is scaled to controls: 0 for no effect and ±100 for the full control effect; nearly all actives have a fitted effect of over 20% in size
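10 uM apoferritin + 50% sat. 1-AMA, PBS; cpd 10 min RT; Ex380/Em535 endpoint; normalized to free probe vs complex; 4-param Hill fit; propofol titration as pos. ctrl.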
a7 integrin act = integrin-mediated muscular dystrophy alleviation activation; alpha7betagal myoblasts, beta-gal FDG fluorescence, 48 h; Potency, µM (highest dose often 38.3 µM), for the others: at the top dose activation, actives largely listed as activators; actives 0.064% (n = 350,000);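 also: potency is read from the fitted curve at half-maximal effect; 100% = response of the positive control SU9516; nearly all actives have a fitted effect of over 60% in size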
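alpha7betagal+/- myoblasts (passage 13, 250/well) treated 48 h at 37C with compounds at 1:260 dilution of DMSO stock. Lysed, then beta-galactosidase activity read as FDG fluorescence (ex 480/em 540) after 30 min, with pre-read for autofluorescence.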
Glioma ERSR ind = inducers of ER stress response in human glioma cells; U87-MG GRP78 promoter luciferase reporter, 16 h; Potency, µM, inactives show at the highest dose activation, actives largely listed as activators; actives 0.02% (n = 420,000); also: potency is read from the fitted curve at half-maximal effect; series mostly up to about 76 µM; % of control where 0% means no effect; nearly all actives have a fitted effect of over 35% in size
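ERSR induction read as luciferase luminescence (Bright-Glo, 10 min at room temperature) in stably transfected human U87-MG glioma cells exposed to compounds for 16 h, using GRP78 as sensor.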
Active calls of the source: *; i = inactive; ? = inconclusive; nt = no result given; ! = repeats disagree; [ ] = dose if it differs, or a comment. Shown is part of a subset that was picked to be rich in hits. Unless noted, calls follow the shape of the dose curve; as a rule, active = well fitted curve in the direction sought with a large enough effect; inconclusive = small, poorly fitted or top-dose-only effect, or another doubt; inactive = no such curve, though single readings can be large; an effect the other way counts as inactive or inconclusive.

SMILES	N370S GC	CBFb-RUNX1 inh	ClpP mod	Apoferritin bind	a7 integrin act	Glioma ERSR ind
CC(=O)Nc1ccc(NC(=O)c2ccc(NS(=O)(=O)c3cc(C(C)(C)C)cc(C)c3C)cc2)cc1	-6.4%	-15.8%	28.2µM*	-1.2%	16.9%	-3.2%
O=C(Nc1ccc2oc(-c3cccnc3)nc2c1)c1cccnc1	-0.2%	16.4%	?	-9.2%	16.1%	-5.3%
COc1ccc(-c2nc(CSCC(=O)NC3CCCc4ccccc43)c(C)o2)cc1OC (stereo not drawn)	7.0%	-8.1%	28.2µM*	-23.4%	26.4%	-7.4%
Cc1ccc(-n2c(SCC(N)=O)nnc2-c2ccc(S(=O)(=O)N3CCCCC3)cc2)c(C)c1	0.2%	-0.4%	25.1µM*	?	0.1%[7.66 µM]	1.4%
CCN1CCCC1CNCc1cc2c(OC)c(OC)c(OC)cc2nc1N(C)C (stereo not drawn)	nt	nt	nt	nt	nt	0.1%
CC(C)(C)CC(C)(C)N=C1Nc2ccc([N+](=O)[O-])cc2N[C@]12C[C@H]1CCCC(=O)N3CC[C@@H](C2)[C@@H]13	nt	nt	3.9%	nt	nt	0.1%
O=C(CNC1=NCCS1)c1c[nH]c2ccccc12	nt	nt	-18.8%	nt	nt	-1.5%
COCc1c(Br)c(C)[nH]c(=O)c1C#N	3.5%	-0.9%	14.1µM*	-4.7%	27.6%	-15.8%
Cc1ccc(C)c(N(CC(=O)Nc2ccccc2C(=O)NCc2ccco2)S(=O)(=O)c2ccccc2)c1	2.6%	-3.9%	35.5µM*	1.3%	7.7%	-3.3%
COc1ccc(Cc2nc3c4c(ncn3n2)Oc2ccc3ccccc3c2C4c2ccc(OC)c(OC)c2)cc1 (stereo not drawn)	4.5%	-10.3%	12.6µM*	0.0%	1.5%	-5.9%
CCCCCCCC(=O)Nc1ccc(C(=O)N/N=C/c2cccc([N+](=O)[O-])c2)cc1	3.5%	1.9%	28.2µM*	-6.3%	-5.0%	6.2%
COc1cc(OC)cc(C(=O)NCCc2csc(-c3ccc(C(F)(F)F)cc3)n2)c1	nt	nt	31.6µM*	-22.9%	nt	-2.4%
Cc1[nH]n2c(=O)c3c(nc2c1-c1ccc(Cl)cc1)CCC3	5.0%	8.5%	25.1µM*	7.1%	-11.8%	6.7%
CCNC(=O)NC(=O)C(C)OC(=O)c1oc2ccc(OC)cc2c1C (stereo not drawn)	nt	2.1%	31.6µM*	-5.1%	15.4%	0.9%
CC(C)CNC(=O)[C@H]1N2C(=O)c3ccccc3C2SC1(C)C (stereo partly drawn)	-8.5%	nt	28.2µM*	-2.9%	13.9%	-3.7%
COc1cc(=O)n2c(c1C(=O)N(C)Cc1nonc1C)CCN(Cc1c(F)cccc1F)CC2	nt	nt	nt	nt	nt	-4.7%
CC1CCCCN1C(=O)c1cnn2c1NC(=C1CC1)C=C2C(F)F (stereo not drawn)	nt	nt	-12.6%	nt	nt	nt
CCc1ccccc1Nc1ncnc2c1cnn2-c1ccc(Cl)cc1	nt	nt	31.6µM*	-2.8%	nt	-1.8%
CC(C)CCNc1nc(-c2ccco2)c2c(c1C#N)CCCC2	nt	22.8%	14.1µM*	-9.0%	-0.8%	-4.5%
CCOc1ccccc1-c1nc(-c2ccc(-c3ccccc3)nc2OCC)no1	nt	nt	12.6µM*	4.4%	nt	-1.9%
Nc1[nH]n2c(=O)c3c(nc2c1N=Nc1ccc(Cl)cc1)CCCC3	5.1%	1.2%	-0.7%	-18.5%	15.7%	-4.6%
COc1cc2nc(N3CCCN(C)CC3)nc(N)c2cc1OC	nt	nt	3.5%	nt	nt	nt
Cc1ccccc1OCCC(=O)Nc1cccc(S(=O)(=O)Nc2ccccc2Cl)c1	?	13.2%	14.1µM*	0.1%	33.8%	-4.2%
Cc1noc(C)c1CC(=O)NCC1Cc2cc(-c3cccc(OC(F)(F)F)c3)ccc2O1 (stereo not drawn)	nt	nt	nt	nt	nt	-2.4%
COc1cccc(CNC(=O)c2c(OC)cc(=O)n3c2CCN(C(=O)c2ccc(C)s2)CC3)c1	nt	nt	nt	nt	nt	-1.6%
SMILES	N370S GC	CBFb-RUNX1 inh	ClpP mod	Apoferritin bind	a7 integrin act	Glioma ERSR ind
COc1ccccc1C(=O)N1CCOc2ccc(C(C)(O)CCn3cccn3)cc2C1 (stereo not drawn)	nt	nt	nt	nt	nt	-0.4%
COc1ccccc1-c1ccnc(-n2ncc(C(=O)NC(C)(C)CO)c2C2CC2)n1	nt	nt	nt	nt	nt	6.0%
CCCn1c(-c2ccc(OC)cc2)nc2nc3ccccc3nc21	-2.6%	-0.1%	28.2µM*	-12.6%	5.9%[7.66 µM]	-0.2%
Cc1ccc(-c2nc3cc(C)ccc3o2)cc1	1.0%	6.4%	31.6µM*	-19.6%	-15.7%	-10.9%
N#CC1(C#N)C(c2ccccc2)OC23CCCCC2C1(C#N)C(=N)O3 (stereo not drawn)	?	-16.5%	14.1µM*	272.0%	-21.2%	-1.4%
O=S(=O)(c1cccc(-c2nnc(SCc3nc4ccccc4s3)o2)c1)N1CCOCC1	-2.3%	-10.7%	28.2µM*	-12.6%	-35.9%	2.7%
CC1(C)CC2CC(C)(CN2C(=O)COC(=O)c2ccc(Cl)c(N)c2)C1 (stereo not drawn)	-0.4%	-5.6%	?	?	18.8%	-4.9%
COc1ccc(-c2nc(CS(=O)CC(=O)NCCCN3CCCC(C)C3)c(C)o2)cc1OC (stereo not drawn)	1.4%	nt	3.6%	-3.0%	23.2%	0.4%
CCCn1c2c(c(O)c(C(=O)NC)c1=O)CCCC2	2.2%	-2.5%	-21.4%	-7.7%	-12.8%	-1.1%
CC(C)Sc1n[nH]c2nc3c(c(=O)n12)C1(CCCC1)Cc1ccccc1-3	-7.3%	1.2%	nt	-3.9%	nt	nt
COc1ccc(-c2csc3ncnc(Nc4cc(OC)cc(OC)c4)c23)cc1	nt	nt	?	33.8%	nt	-3.9%
CCC(CC)C(=O)OCC(=O)NC12CC3CC(CC(C3)C1)C2	3.4%[12.8 µM]	-0.8%	0.0%	6.31µM*	-6.8%	0.1%
Cn1sc(=O)n(Cc2ccccc2)c1=O	-2.6%	9.0%	nt	-14.5%	nt	-11.8%
Cc1cnc(-n2ncc(C(=O)NCc3ccncc3)c2C2CC2)nc1-c1cccs1	nt	nt	nt	nt	nt	-2.5%
Cc1ccc(CN2COc3ccc4c(C)cc(=O)oc4c3C2)cc1	nt	nt	4.4%	i	nt	-2.6%
CCOc1nc(-c2ccccc2)ccc1-c1noc(-c2ccco2)n1	12.7%	4.6%	35.5µM*	4.2%	5.4%	-8.3%
Cc1ccc(C(=O)NCC(=O)N2CCC3(CC2)NCCc2[nH]cnc23)cc1C	-0.2%	nt	0.0%	1.2%	1.2%	0.8%
COc1cc(NC(=O)c2cccnc2)ccc1-c1cc2ccccc2oc1=O	-7.7%	?	nt	-3.1%	nt	nt
O=C(NCCc1csc(-c2ccccc2)n1)c1cccs1	2.0%	6.4%	?	-3.0%	21.6%	1.1%
Cc1cccc(NC(=O)c2cnc3sccn3c2=O)n1	nt	nt	-7.2%	nt	5.8%	0.8%
O=C(N/N=C\c1ccc([N+](=O)[O-])o1)c1ccc(O)cc1	-17.8%[21.6 µM]	3.4%[21.7 µM]	nt	-7.2%[29.3 µM]	nt	-7.9%

Assay outcomes: PubChem BioAssay, National Center for Advancing Translational Sciences (NCATS)
